# Measurements taken from PubChem BioAssay AID1671194 (National Center for Advancing Translational Sciences (NCATS), 2021).
# The whole screen tested about 140,000 compounds, of which about 240 (0.17%) were called active. Entries that show only a call come without a potency. Roughly 9% stayed inconclusive and do not appear here. The call rests on the fitted dose curve; in most records, active means well fitted inhibition curve with a large enough effect; inconclusive means small, poorly fitted or top-dose-only effect; inactive means no such curve, though single readings can be large or run the other way. The sample as a whole holds a higher share of actives than the screen did.
# Test: Primary qHTS assay for inhibitors of alpha-synuclein gene (SNCA) expression; further: nearly all actives have a fitted effect of over 45% in size
# Details: HEK-293 SNCA-luciferase knock-in, luminescence, 24 h; series mostly up to 57.2 µM
# Text: Assay Submitter (PI): Daniel R. Scoles Ph.D.
# Department of Neurology, University of Utah, Salt Lake City, Utah
# Accumulation of alpha-synuclein is a main underlying pathological feature of Parkinson's disease (PD) and alpha-synucleinopathies, for which lowering expression of the alpha-synuclein gene (SNCA) is a potential therapeutic avenue. Using a cell-based luciferase reporter of SNCA expression we performed a quantitative high throughput screen (qHTS) of 155,885 compounds in dose response. The screening assay was generated using genome editing to insert the luciferase gene downstream and in frame of the SNCA gene in HEK-293 cells (1). A viability counterscreen using GF-AFC was used to eliminate cytotoxic and false positive compounds. After in silico analysis (clustering, removal of frequent hitter nuisance chemotypes), inhibitor compounds from the primary screen were selected for follow up and re-tested at 11-doses in the SNCA-luc cells (luciferase and GF-AFC confirmation), and in CMV-luc expressing cell line to flag general transcriptional repressors.
# Described herein are the results of the primary screen for SNCA inhibitors; decrease in luciferase signal (inhibition of the SNCA gene expression) is the desired output for this assay.
# 1. Dansithong, W., Paul, S., Scoles, D. R., Pulst, S. M., and Huynh, D. P. (2015) Generation of SNCA Cell Models Using Zinc Finger Nuclease (ZFN) Technology for Efficient High-Throughput Drug Screening. PLoS ONE 10, e0136930.
# SEQUENCE No. (e.g., 1, 2, 3, etc.); […] (e.g., Cells, Incubation, Reagent, etc.); VALUE; DESCRIPTION
# 1; Cells; 4 uL; Dispense 1500 HEK-293-SNCA-luc cells/well into Greiner 1536-well white / solid bottom tissue culture treated plate. The plate was covered with metal lids with gas-exchange holes.
# 2; Incubate; 24 hours; Incubate at 37C, 5% CO2, 95% RH.
# 3; Compounds; 23 nL; Compounds and controls were transferred via a Kalypsys Pin Tool (Wako USA) equipped with a 1536-slotted pin array. The plate was covered with metal lids with gas-exchange holes.
# 4; Incubate; 24 hours; Incubate at 37C, 5% CO2, 95% RH.
# 5; Dispense; 1 uL; Dispense Gly-Phe-7-amino-4-trifluoromethylcoumarin (GF-AFC, prepared at 125 uM in PBS) was added. The plate was covered with metal lids with gas-exchange holes.
# 6; Incubate; 30 min; Incubate at 37C, 5% CO2.
# 7; Detector; Fluorescence; Measure fluorescence with ViewLux microplate reader (PerkinElmer) equipped with 405/10 excitation and 540/25 emission filters.
# 8; Dispense; 3 uL; Dispense ONE-Glo ([…]) lucifase detection reagent was added to each well. Plates were covered with metal lids with gas-exchange holes.
# 9; Incubate; 15 min; Incubate at room temperature.
# 10; Detector; Luminescence; Measure luminescence with ViewLux microplate reader (PerkinElmer) equipped with clear filters.
# NOTES (numbers refer to sequence above)
# 1; HEK-293-SNCA-luc were cultured and suspended in phenol-red free DMEM (4.5 g/L glucose, 25 mM HEPES, cat #21063 (Thermo)).
# 3; Compounds were added to the assay plate in an 11-point intra plate dose response, 1:3 titration in DMSO with a final concentration range of […]. Vehicle-only plates, with DMSO being pin-transferred to every well, were inserted at the beginning of screening runs to confirm expected assay performance. Activity was normalized to wells containing medium only (-100% activity, full inhibition) and SNCA-luc cells treated with DMSO vehicle control (0% activity), contained on the same plate as test samples.
# 10; Signals were analyzed, and dose-response curves were fit using the Hill equation. Compounds in curve classes -1.1, -1.2, -2.1, -2.2 in the SNCA-luc assay were considered active. Compounds were eliminated from further consideration if also active (curve class -1.1, -1.2, -1.3, -1.4, -2.1, -2.2, -2.3, -2.4) in the GF-AFC cytotoxicity assay.
# Potency means the concentration at half of the fitted maximal effect.
row,Compound,Potency
1,CNC(=O)C1CCCCN1Cc1ccc(-c2cccs2)cc1 (configuration not stated),inactive
2,Cc1nn2c(c1-c1ccccc1N1CCCC1)N(C(=O)c1ccc(Oc3ccccc3)cc1)CCC2,inactive
3,CCN1C(=O)c2ccccc2Sc2ccc(NC(=O)Cc3ccc(OC)cc3)cc21,inactive
4,COc1ccc(NC(=O)[C@@H]2C[C@@H](c3ccc(F)cc3)N(CCOc3ccccc3)C2)cn1,inactive
5,CC(C)CN(CC1CN(C(=O)Cc2cccs2)CCO1)C(=O)c1cccc2ccccc12 (configuration not stated),inactive
6,CS(=O)(=O)N(Cc1ccccn1)C1CN(C(=O)NCCc2ccccc2)C1,inactive
7,Cc1ccc([S+](=O)([O-])N2CCN(C(=O)c3nc4cccnc4n(C4CCCC4)c3=O)CC2)cc1,inactive
8,Cc1ccc(CN2CCC(Oc3cnc4c(ccn4CCN[S+](C)(=O)[O-])c3)CC2)c(F)c1,inactive
9,COCc1nc(C2CC(N)C2)cc(N2CCC(c3[nH]ncc3C)CC2)n1 (configuration not stated),inactive
10,COc1ccc(CC2CCOC3(CCN(C(=O)NCC(C)C)CC3)C2)cc1 (configuration not stated),inactive
11,CCCS(=O)(=O)N1CCC(CCOC)(NC(=O)NCC)CC1,inactive
12,CCc1cccc2c(C(CC(=O)NC(C)CC)c3cccc(OC)c3)c[nH]c12 (configuration not stated),inactive
13,O=C1NC2(Cc3ccccc31)CN([S+](=O)([O-])c1ccccc1)C2,inactive
14,CCOc1ccc(NC(=O)CSc2c3c(nc4ccccc24)CCCC3)cc1,28.2 µM (active)
15,COc1ccc(C(=O)N2CCCC2C(=O)N2CCCC2c2nc3ccncc3[nH]2)cc1 (configuration not stated),inactive
16,COCC(=O)N1CCCC(C(=O)N2CCC3(CC2)CC(=O)Nc2ccccc2O3)C1 (configuration not stated),inactive
17,CN1C(=O)[C@@H]2C[C@@H](O)CN2C2(CN(Cc3ccoc3)C2)C1=O,inactive
18,O=C(c1cccs1)N1CCCCCC1CN1CCCC1 (configuration not stated),inactive
19,O=C(NCc1cccc(F)c1)c1c[nH]c2ncccc12,inactive
20,COCc1nnc(NC(=O)C2c3ccccc3C(=O)N(C3CCCC3)C23CCCC3)s1 (configuration not stated),inactive
21,CN1CCN(C[C@@H]2CN(C(=O)CCc3c[nH]c4ccccc34)C[C@@H]2CO)CC1,inactive
22,COCCN1C(=O)N(C)C(=O)C12CCN(Cc1cc(F)ccc1F)C2 (configuration not stated),inactive
23,O=C(Cc1c[nH]c2ncc(-c3ccccc3F)cc12)N1CCOCC1,inactive
24,O=C(c1ccccc1Cl)N1CCCN(c2cc(-c3ccc(F)cc3)[nH]n2)CC1,inactive
25,COc1ccc(-c2nc3ccncc3[nH]2)cc1,10 µM (active)

row,Compound,Potency
1,COc1cccc(NC(=O)Nc2ccc3c(c2)N(C)C(=O)c2ccccc2S3)c1,20 µM (active)
2,Cc1ccc(CNC(=O)c2ccc3c(c2)CN(Cc2cccnc2Cl)CCO3)cc1,inactive
3,O=C1NC(=NC2CCCC2)C2(CCCN(Cc3ccsc3)C2)N1c1cc(F)cc(F)c1 (configuration not stated),inactive
4,Cc1ccc(CNC(=O)CSc2c3c(nc4cc(Cl)ccc24)CCCC3)cc1,inactive
5,Cc1ccc(OCCn2c(CNc3ccccc3C)nc3ccccc32)cc1,inactive
6,O=C(C1CCC(Cn2c(=O)c3sccc3n(Cc3ccccc3F)c2=O)CC1)N1CCCCC1 (configuration not stated),25.1 µM (active)
7,O=C1CO[C@H]2CN(C3CCC3)C[C@H]2N1Cc1ccc(OC(F)(F)F)cc1,inactive
8,O=C(NCCc1ccccn1)c1ccc2c(c1)N(S(=O)(=O)c1ccccc1)CC2,inactive
9,CN1C[C@H](O)C[C@H]1c1nnc2n1CCN(C(=O)c1cc3ccccc3[nH]1)CC2,inactive
10,CCn1cc2nc(SCc3ccccc3Cl)n(CCc3ccccc3)c(=O)c2n1,14.1 µM (active)
11,O=C(NCC1CC1)c1ccc2nnc(Cc3ccc(Cl)cc3)n2c1,inactive
12,C=CCN(C)C(=O)[C@@H](C)C1CC[C@@]2(C)Cc3sc(NS(=O)(=O)c4ccc(Cl)cc4)nc3[C@@H](C)[C@@H]2[C@H]1O (some centres not stated),inactive
13,CCOc1ccc(NC(=O)CN(Cc2ccccc2)S(=O)(=O)c2ccc(Cl)cc2)cc1,inactive
14,CC1=C(C(=O)N(C)C)C(c2ccc(Cl)cc2)N2C(CC(=O)NCc3ccco3)=CSC2=N1 (configuration not stated),inactive
15,O=C1NC2(CCCN([S+](=O)([O-])c3ccccc3)C2)COc2ccccc21 (configuration not stated),inactive
16,CCN(CC)CCNC(=O)C1N(C(C)C)C(=O)C12CCCC2 (configuration not stated),inactive
17,COc1ccc(Cl)cc1NC(=O)N1CCCC(Cn2cnc3cccnc32)C1 (configuration not stated),inactive
18,O=C(O)COc1ccc(-c2nccc3c2C(=O)N(Cc2ccccc2)CC(COc2cccc(C(F)(F)F)c2)O3)cc1 (configuration not stated),inactive
19,O=C(NCc1ccc(F)cc1)c1nc(-c2ccccc2)c2ccccn12,inactive
20,CC1(c2cccnc2)N(CCOc2ccccc2)C(=O)OC12CCN(C(=O)c1cccc(Cl)c1)CC2 (configuration not stated),inactive
21,CC(C)NC(=O)C1CCC(Cn2c(=O)c3sccc3n(Cc3ccc(F)cc3)c2=O)CC1 (configuration not stated),inactive
22,Cc1cccc(OCCc2noc(C3CCCN(Cc4ccccc4C#N)C3)n2)c1 (configuration not stated),inactive
23,CCCCn1c(=O)c(C(=O)NCCSC)nc2cccnc21,inactive
24,O=C(CCn1ccn2nc3c(c2c1=O)CCCC3)Nc1ccc(Cl)c(C(F)(F)F)c1,inactive
25,COc1ccc(Nc2cnc3ccc(-c4ccc(OC)nc4)nn23)cc1,inactive

row,Compound,Potency
1,Cc1cc(OC2CN(C(=O)c3ccccc3F)C2)ccc1F,inactive
2,O=C(COc1ccc(F)cc1)NC1CCc2n[nH]c(=O)n2CC1 (configuration not stated),inactive
3,CCOc1cc(C)c(CN2C[C@@H](CN(C)C)C[C@H](CO)C2)cc1C(C)C,inactive
4,O=C(Cc1ccccn1)N1CCCC(C(=O)N2CCC(c3nc4ncccc4[nH]3)CC2)C1 (configuration not stated),inactive
5,COCCCn1c(C)cnc1CC1CCN(C(=O)CC2CCCCC2)CC1,inactive
6,COc1ccccc1CCC(=O)N1C[C@H](N)C[C@H]1C(=O)NC(C)C,inactive
7,Oc1ccc(-c2nc(C3CC3)nc3c2CN(Cc2ccc(F)cc2)CC3)cc1,inactive
8,COc1cc(OC)c(CNC(=O)c2c(C)noc2-c2cc(OC)c(OC)c(OC)c2)c(OC)c1,inactive
9,Cn1ncc2c(C(=O)NCc3cccs3)cc(-c3ccc(Cl)nc3)nc21,inactive
10,Cc1ccc(C(=O)N2CCCN(C(=O)C3CC3)c3ccccc32)cc1F,inactive
11,O=C(Nc1ccc([C@H]2OCC(=O)N(Cc3ccc(F)cc3)[C@@H]2CO)cc1)c1cccnc1,inactive
12,COc1ccc(-c2cc3nc4c(c(=O)n3[nH]2)CCN(C(=O)c2ccccc2C)C4)cc1,inactive
13,C[C@@H](O)[C@H](N)C(=O)N1CCc2onc(-c3cccc4ccccc34)c2C1,inactive
14,CNC(=O)[C@H]1C[C@H](Oc2ccccc2)CN1C(=O)CCn1nc(C)cc1C,inactive
15,CC(C)NC(=O)C1(CCO)CCN(c2ncccn2)C1 (configuration not stated),inactive
16,CC1(C)[C@H](Cc2cc(CC3CCCCC3)on2)C[C@@H]1NC1CCOCC1,inactive
17,O=C(c1cccs1)N1CC[C@H](c2nnc(Cc3c[nH]c4ccccc34)o2)C1,inactive
18,O=C(C1CCCN(Cc2cccc(-c3ccc(F)cc3F)c2)C1)N1CCN(Cc2ccccc2)CC1 (configuration not stated),inactive
19,COc1cccc(CCC(=O)N2CCCN(S(C)(=O)=O)c3ccccc32)c1,inactive
20,CN(Cc1ccccc1)C(=O)CC1CCN(C(=O)CCC2CCCC2)C1 (configuration not stated),inactive
21,CCOC(=O)C1(Cc2ccc(F)cc2F)CCCN(Cc2cccc(OC)c2O)C1 (configuration not stated),inactive
22,O=C(NCC1Cn2cccc2CN1Cc1ccccc1)c1ccco1 (configuration not stated),inactive
23,CCC(=O)N1CCC2(CC1)OCC(C(=O)NCc1ccccc1)N2C(=O)c1ccc(C)cc1 (configuration not stated),inactive
24,O=C(O)CCC(=O)N1Cc2ccccc2CC2(CCN(Cc3ccc(O)cc3)C2)C1 (configuration not stated),inactive
25,O=S(=O)(c1ccccc1)N1CCC(CCOc2ccccc2)C1 (configuration not stated),inactive

row,Compound,Potency
1,CCCn1c(NCc2ccc(N(CC)CC)cc2)nc2ccccc21,17.8 µM (active)
2,C[C@H](C(=O)N1Cc2ccccc2CC2(CCN(Cc3ccncc3)CC2)C1)c1ccccc1,inactive
3,O=C(NCc1ccccc1)C1CCN(c2nccc(Nc3ccccc3Cl)n2)CC1,inactive
4,N#Cc1cccc(-c2c(C(=O)NCCc3ccccc3)nc3sccn23)c1,inactive
5,CC(=O)N1CCN(C(=O)c2ccc3nc(-c4ccncc4)oc3c2)CC1,inactive
6,Cc1cccc(C(=O)N2CCC3(CC2)CC(CC(=O)NCc2ccncc2)CCO3)c1 (configuration not stated),inactive
7,COc1ccccc1-c1[nH]nc2ncc(-c3cccc(CO)c3)nc12,inactive
8,COc1ccc(NC(=O)c2c(C)oc3ccn(Cc4ccc(F)cc4)c(=O)c23)c(OC)c1,inactive
9,CCOc1ccccc1C(=O)N1CCC(Cc2nc(-c3ccccc3)no2)CC1,inactive
10,N[C@@H]1CCN(Cc2cccc(Oc3ccc(F)cc3)c2)C[C@H]1O,inactive
11,COc1cccc(-c2ccc(C(=O)N3CCC(C(=O)NCc4cccs4)CC3)cc2)c1,inactive
12,N#Cc1ccc(CN2CCN(c3nccc(Cl)n3)C(=O)C2)cc1,inactive
13,CCOc1cccc(CN2CCC(Oc3ccc(-c4noc(C5CC5)n4)cc3)C2)c1 (configuration not stated),inactive
14,CCCNC(=O)C1CCC(Cn2c(=O)c3sccc3n(Cc3ccccc3F)c2=O)CC1 (configuration not stated),inactive
15,COc1ccc(Cc2nnc3ccc(C(=O)NCCc4ccc(F)cc4)cn23)cc1,inactive
16,CCOc1ccc(N(Cc2ccccc2)C(=O)c2nc(S(C)(=O)=O)ncc2Cl)cc1,6.31 µM (active)
17,Fc1ccc(-c2ccnc3nc(C4CCC4)nn23)cc1,inactive
18,Cc1nonc1CC(=O)NC1CC(=O)N(Cc2cccc3ccccc23)C1 (configuration not stated),inactive
19,O=C(c1nc2cccnc2n(Cc2ccccc2)c1=O)N1CCN([S+](=O)([O-])c2ccccc2)CC1,inactive
20,Cc1ccc(C(=O)N2CCC3(CC2)NC(=O)N(Cc2ccc(F)cc2)C3=O)cc1,inactive
21,O=c1c2nc(-c3ccccc3)ccc2ncn1Cc1ccccc1,inactive
22,O=C(Cc1ccccn1)N1CCC(C(=O)N2CCC(N3CCCC3=O)CC2)CC1,inactive
